# Assay results as given in the OligoGym collection.
# Biological target: SLC7A13
# Assay: pooled miR-30 sensor sort-seq; sequence = guide strand
# Conditions: shRNA
# Further: reference of the scale not given here.
row,Sequence,sensor-assay potency score (higher = more potent)
1,ATATAGACCATAATGAACCCGT,-0.357
2,AAATCGTTCTACATTCTCCTTT,0.252
3,TTAATAAGCAAAAAACTTGTGC,-0.255
4,TATGCCAACACACCTTTGGGGG,-0.996
5,TAATCCGCTGAGAACTAACAGA,-0.752
6,TTCAGCATCAAAAGCATTCTGA,-0.117
7,TAAATAAACTACAGTCACCAGA,-0.342
8,TAATTGTAAATAGCAAGTCATC,-1.71
9,ATCATTAATAATATAGACCATA,-1.16
10,TTATCAGGAACACTACTCCAGT,-0.614
11,TTAACCTTGATTTGGAATCTGA,0.0155
12,TAGTATTGAGCTCCACTGCATG,-1

# Biological target: SLC8A1
# Assay: as above
# Conditions: shRNA
row,Sequence,sensor-assay potency score (higher = more potent)
1,TTGTAAAACAGAAGTCTCCTAT,0.149
2,TTTATCTGGATGCTTCTGCTTA,-0.388
3,TTAATCTTCCTTGTCTCTCCGT,0.395
4,TTGAACATGATGATGCCCCTGG,0.652
5,TTCTCTAGCATGAACCTTCCTG,-0.164
6,TCTTACAGTAATATGATCCAGT,0.348
7,TATCACAACAACATTTCCGAAC,-0.676
8,TTGTCTTGGTGGTCTCTCCATT,-0.926
9,ATGTTCTCTAGCATGAACCTTC,-0.822
10,TAATCTTCCTTGTCTCTCCGTC,0.74
11,TAAAACTGACAGACAATCCCAA,0.165

# Biological target: SLC8A3
# Assay: as above
# Conditions: shRNA
row,Sequence,sensor-assay potency score (higher = more potent)
1,TGATCTTGCGAGTCTCTCCGTC,-0.247
2,TTGTAGTCCACATACATGGTCT,-0.435
3,TACAAGAGCACGCTGATGCAGA,-0.14
4,TTTGTATCTGACTTGATTCAAC,-0.929
5,TTTGTAGTCCACATACATGGTC,-0.363
6,TATTTGTAGAAGAGCAGTCGTT,-0.77
7,TTCTGCTGCATGTTTCTTCAGG,-0.419
8,TTTCTTAATTGTCACCTCCCTC,-0.959
9,TTAAATACTGTGTAAAGTCGGT,-0.0881
10,TTGATCTTGCGAGTCTCTCCGT,-0.572
11,TTGATCAGTTTGTCCACCGTAG,0.465

# Biological target: SLC9A10
# Assay: as above
# Conditions: shRNA
row,Sequence,sensor-assay potency score (higher = more potent)
1,TAGTCTGTGTCAATTATCGGAA,-0.585
2,TACAGTTGAACTTTGTCCCCAG,0.193
3,TATGATTGACATCATCACCAAA,-0.934
4,TTAAGCAGTTTATCTCTCCTAT,-0.373
